Only a selection was taken, and hits are over-represented in it overall.
TTR transcr act = TTR transcription activation, primary screen | 92,000 tested, 1.3% active | SH-SY5Y TTR promoter Gaussia luciferase, luminescence; 100% = recombinant luciferase protein wells | activation, % at 16.7 µM | AID 1117267;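 active means activation above the mean of all tested compounds plus 3 SD, cut at about 9.5% in these data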;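 further: cells exposed to compounds for one day before reading; 0% = median of all test compound wells on the plate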
TTR inh HuH7 = decreases TTR transcription in HuH7 cells in activator counter-screen. AID 1117279. shares compounds with TTR transcr act. inhibition, % at 16.7 µM. HuH7 TTR promoter-Gaussia luciferase reporter, luminescence. 1,100 tested, 4% active;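 active means average inhibition above the solvent-only control wells' mean plus 3 SD, cut at about 15% in these data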;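 further: 0% = cells with DMSO only and 100% = cells with inhibitor control FD; inhibitors lower well luminescence so higher value means more inhibition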
TTR act confirm = human TTR transcription activation, confirmation; shares compounds with TTR transcr act; SHSY5Y TTR promoter Gaussia luciferase, luminescence; 100% = purified Lucia enzyme wells, no cells; activation, % at 16.7 µM; 1,100 tested, under 10 active; AID 1117280;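 active means mean activation above a set limit taken from the earlier primary screen, cut at about 11% in these data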;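 further: 0% = DMSO-treated cells and 100% = recombinant Lucia luciferase without cells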
Active calls of the source: *.

`O=C(Cc1ccc(Br)cc1)OCC(=O)c1ccc[nH]1` gave TTR transcr act -1.
For CN1CC(=O)N2[C@@H](C[C@]3(c4c[nH]c5ccccc45)c4ccccc4N(S(=O)(=O)c4ccccc4)[C@H]23)C1=O the results were TTR transcr act 0.
For CCOC(=O)[C@@H]1[C@H]2COc3ccc(Br)cc3[C@@H]2N2C(=O)N(c3ccc(Cl)cc3)C(=O)[C@@]12C the results were TTR transcr act 0.
For Oc1[nH]c2ccccc2c1N=NC(=S)NCCc1ccccc1 the results were TTR transcr act 7.
For C#CCOCCOCCOCCNc1nc(N2CCOCC2)nc(N2CCN(C(=O)[C@H](CCC(=O)O)n3cc(C(N)CO)nn3)CC2)n1 (some centres undefined) the results were TTR transcr act 2.
`CCOC(=O)C1(C)CCCN(C(=O)c2ccc3c(c2)OCO3)C1` (centres undefined) gave TTR transcr act 0.
CC(C)NC(=O)N(C)C[C@H]1Oc2cc(Br)ccc2S(=O)(=O)N([C@H](C)CO)C[C@H]1C was read as TTR transcr act 0.
`Cc1ccsc1C(=O)OCC(=O)N(Cc1ccccc1)C(C)C` gave TTR transcr act 2.
Cn1c(=O)cc(SCC(=O)NCC2CCCO2)c2ccccc21 (centres undefined) was read as TTR transcr act 3.
O=C(CCC1CCCCC1)Nc1ccccc1C(=O)N1CCOCC1 was read as TTR transcr act -2.
CC(C)C[C@@H](CO)N1CCN(Cc2cccc(C#N)c2)CCC1=O was read as TTR transcr act 10.
`COc1ccc(OC)c(NC(=O)C(=O)NNC(=O)COc2ccc(Br)cc2C)c1` gave TTR transcr act 43*, TTR inh HuH7 -9 and TTR act confirm 0.
Screening O=C(NCc1ccco1)c1ccccc1SCC(=O)N1CCCC1 returned TTR transcr act 0.
Screening CCOC(=O)C(=O)Nc1ccccc1C(=O)OCC returned TTR transcr act 4.
For COC(=O)c1ccc(NC(=O)COc2cccc(-n3cnnn3)c2)cc1 the results were TTR transcr act -2.
Cc1cccc(C)c1OCC(=O)Nc1ccc(S(=O)(=O)Nc2ccccn2)cc1 was read as TTR transcr act 17*, TTR inh HuH7 -4 and TTR act confirm 0.
C[C@@H]1CCCN1c1ccc2c(c1)O[C@@H]1CCN(C1)S2(=O)=O was read as TTR transcr act -1.
Screening Cn1cnc2ncnn2c1=S returned TTR transcr act 0.
CN(Cc1ccccc1)C(=O)Cn1cccc1C(=O)c1ccccc1 was read as TTR transcr act -1.
`c1ccc(CNC23CC4CC(CC(C4)C2)C3)nc1` gave TTR transcr act -1.
`COc1ccccc1NC(=O)NNC(=O)c1cc2ccccc2cc1O` gave TTR transcr act 0.
For COc1ccc2[nH]c(C)c(C(=O)CN3CCOCC3)c2c1 the results were TTR transcr act 16*, TTR inh HuH7 -10 and TTR act confirm 0.
`O=C(O)c1cccc2c1C(=O)c1cc([N+](=O)[O-])ccc1-2` gave TTR transcr act 0.
CCOC(=O)C1(Cc2ccc(OC)cc2)CCN(C(=O)c2cncs2)CC1 was read as TTR transcr act 9.7*, TTR inh HuH7 -2 and TTR act confirm 0.
Screening CN1CCN(C(=O)c2ccc(Cl)c(S(=O)(=O)N3CCCCC3)c2)CC1 returned TTR transcr act 3.
CCOC(=O)c1c(-c2ccc(F)cc2)csc1NC(=O)CCN1CCOCC1 was read as TTR transcr act 2.
Screening O=C(NC(Cc1ccccc1)C(=O)N1CCN(c2ccc(F)cc2)CC1)c1ccccc1 (centres undefined) returned TTR transcr act -2.
Screening CCOc1ccc(NC(=O)CN(C)C(=O)c2ccncc2)cc1OCC returned TTR transcr act -1.
O=S1(=O)N[C@@H](Cc2ccccc2)COc2cc(Br)ccc21 was read as TTR transcr act 3.
Screening CCOC(=O)Cn1nc(-c2ccccc2)ccc1=O returned TTR transcr act 0.
`CC(=O)N(C)c1ccc(N=Nc2c(C)[nH]n(C(N)=S)c2=O)cc1` gave TTR transcr act -1.
Screening CC(OC(=O)CN1C(=O)c2ccccc2C1=O)C(=O)NC1CCCCC1 (centres undefined) returned TTR transcr act 14*, TTR inh HuH7 -12 and TTR act confirm 0.
`Nc1ccn([C@@H]2O[C@H](CNCc3cc(Br)ccc3OCc3ccccc3)[C@@H](O)[C@H]2O)c(=O)n1` gave TTR transcr act -1.
Screening COCCn1c(SCC(=O)NC(C)c2ccccc2)nc2ccccc21 (centres undefined) returned TTR transcr act 0.
O=C(CN1CCCC(O)C1)N1c2ccccc2Sc2ccc(C(F)(F)F)cc21 (centres undefined) was read as TTR transcr act -3.
`Cc1csc(NC(=O)CSc2nnc(-c3ccc(Cl)cc3)n2N)n1` gave TTR transcr act 44*, TTR inh HuH7 -34 and TTR act confirm 0.
